# Screening data from PubChem BioAssay.
# NALP1 inh: blocks the NALP1 inflammasome reconstituted in yeast; S. cerevisiae NALP1/ASC/caspase-1 growth, X-gal OD620, 72 h; hit rate 0.61% among 280,000; inhibition, % at 10 µM; in the data active = inhibition mostly above about 24%, no sharp cut-off; inactive = mostly below about 32%
# TIM10 inh: growth inhibitors of TIM10 yeast strain | S. cerevisiae TIM10 strain growth, BacTiter-Glo luminescence, 24 h | inhibition, % at 10 µM | hit rate 1.4% among 330,000;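 active = inhibition of 40% or more at the single tested concentration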;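 note: wild-type TIM10 isogenic control strain grown at permissive 25 °C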
# tim23-1 inh: growth inhibitors of tim23-1 mutant yeast. S. cerevisiae tim23-1 growth, BacTiter-Glo luminescence, 24 h. inhibition, % at 20 µM. hit rate 1.3% among 330,000;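 active = growth inhibition of the mutant yeast at or above 50%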;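 note: temperature-sensitive mutant grown at 25 °C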
# NALP3 yeast inh: blocks the NALP3 inflammasome reconstituted in yeast. Yeast reconstituted NLRP3/ASC/caspase-1, beta-gal luminescence, 24 h. AID 2825. hit rate 0.39% among 330,000. inhibition, % at 10 µM;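 active = inhibition of 50% or more; inactive = inhibition below 50%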
# tim10-1 inh: growth inhibitors of tim10-1 mutant yeast; S. cerevisiae tim10-1 ts strain growth, BacTiter-Glo, 24 h; inhibition, % at 20 µM; hit rate 2.2% among 330,000; AID 463190;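 active = inhibition of at least 40%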;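 note: mutant grown at 25 °C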
# V-ATPase pHluor: regulators of yeast V-ATPase proton transport | S. cerevisiae, pHLuorin cytosolic pH fluorescence | hit rate 0.37% among 350,000 | response, % at 10 µM | AID 504577; in the data active = response mostly above about 7.3%, no sharp cut-off; inactive = mostly below about 5.4%; note: actives read high
# NALP3 yeast conf: NALP3 inhibition confirmation in yeast. inhibition, % at 10 µM. shares compounds with NALP3 yeast inh. yeast expressing human NALP3, luminescence. hit rate 81% among 1,300; in the data active = inhibition above about 48%
# Casp1-ASC yeast: active in yeast caspase-1-ASC counter-screen for NALP3 inhibitors; shares compounds with NALP3 yeast inh; yeast expressing Caspase-1-ASC, luminescence counter screen; inhibition, % at 10 µM; hit rate 66% among 1,000; AID 488784
# NALP3 retest: retest-confirmed inhibitor of NALP3 in yeast. shares compounds with NALP3 yeast inh. inhibition, % at 10 µM. yeast expressing human NALP3, luminescence read-out. hit rate 53% among 1,000
# A number is an active result; 0 = inactive; - = no result shown. The list is not random: actives were taken first. Their share in the collection is about 4.2%. Cut-off read from the data, not from the text of the source, unless noted: active = inhibition above about 50%; inactive = the rest.
SMILES,NALP1 inh,TIM10 inh,tim23-1 inh,NALP3 yeast inh,tim10-1 inh,V-ATPase pHluor,NALP3 yeast conf,Casp1-ASC yeast,NALP3 retest
CCn1cc(C(=O)OCC(=O)Nc2ccccc2OC(F)F)c(=O)c2ccc(C)nc21,-,0,0,0,0,0,-,-,-
O=C(NCCc1ccc(F)cc1)Nc1ccc([N+](=O)[O-])cc1,0,0,0,0,0,0,-,-,-
C#CCOCCOCCOCCNc1nc(N2CCN(C(=O)[C@H](CCC(=O)O)n3cc(C(N)Cc4ccc(O)cc4)nn3)CC2)nc(N2CCN(C(=O)[C@H](Cc3cc4ccccc4[nH]3)n3cc(C(N)CC(C)C)nn3)CC2)n1 (stereo partly specified),0,0,0,0,0,-,-,-,-
CCO/N=C/C(=O)Nc1ccc(F)cc1F,0,0,0,0,0,0,-,-,-
CC1(c2nnc(-c3ccccc3)o2)CC(c2c(Cl)cccc2Cl)=NO1 (stereo unspecified),-,0,0,55,0,0,71,0,0
CC1CCCN(c2ncnc3c2cnn3-c2ccccc2)C1 (stereo unspecified),0,0,0,54,0,0,62,-,-
COc1cc(OC)cc(-c2cc3cc4c(cc3cn2)OCO4)c1,-,0,0,56,0,0,56,0,0
c1ccc(Nc2nc(-c3ccccc3)ns2)cc1,0,0,0,0,0,0,-,-,-
Clc1cc2nc3ccccn3c2cc1Cl,0,0,0,67,0,0,0,-,-
C#CCNC(=O)C1=C[C@H](C2CCCCC2)C[C@H](OCc2ccc(CO)cc2)O1,0,0,0,54,0,0,54,51,0
O=C1C2C3C=CC(C3=C3CCCCC3)C2C(=O)N1c1ccccc1 (stereo unspecified),0,0,0,58,0,0,65,0,0
Cc1nc2c3ccccc3nc(NNC(=O)CCC(=O)NCCN3CCN(c4ccccc4F)CC3)n2n1,0,0,0,52,0,0,76,54,71
Cn1cc(/C(Cc2ccccc2)=N\O)c2ccccc21,0,0,0,56,0,0,68,0,0
CCN(CC)c1ncnc2sc3c(c12)CCC3,0,0,0,61,0,0,64,67,57
O=C(NCC1(N2CCCCC2)CCCCC1)c1ccc(NS(=O)(=O)c2ccccc2)cc1,-,0,0,0,0,0,-,-,-
COc1ccc(C(=O)CCNc2ccc(F)cc2)cc1,-,0,0,57,0,0,0,-,-
CC1CCc2c(C(=O)Nc3ccc(N4CCOCC4)cc3)csc2C1 (stereo unspecified),27,0,0,69,0,0,53,64,52
O=C(Oc1coc(CSc2ncccn2)cc1=O)c1cccc([N+](=O)[O-])c1,0,0,0,0,0,0,-,-,-
CCCNc1nc(C)cc(-c2cc(C(=O)NC3CCCC3)on2)n1,0,0,0,63,0,0,81,51,0
CCOc1ccc(N/C(=C(/C(Cl)=C(Cl)Cl)[N+](=O)[O-])n2cncn2)cc1,0,0,0,0,0,-,-,-,-
O=C(c1ccccc1)n1ccc(-c2cnc(-c3ccccc3)s2)n1,0,0,0,62,0,0,60,0,0
COc1ccc(Nc2nc(OC)nc(OC)n2)cc1,0,0,0,0,0,0,-,-,-
COc1cccc2oc3cc(C#CC4(O)CCCCC4)ccc3c(=O)c12,0,0,0,57,0,0,60,62,0
Cc1ccc(-c2noc(CSc3nnc(Cc4cccs4)n3-c3ccccc3)n2)cc1,0,0,0,0,0,0,-,-,-
CCOC(=O)c1c(NC(=O)COC(=O)c2c(C)noc2C)sc2c1CCC2,0,0,0,0,0,0,-,-,-
SMILES,NALP1 inh,TIM10 inh,tim23-1 inh,NALP3 yeast inh,tim10-1 inh,V-ATPase pHluor,NALP3 yeast conf,Casp1-ASC yeast,NALP3 retest
CCCOc1ccc2c3c(c(=O)oc2c1)CCCC3,0,0,0,55,0,0,63,78,64
O=C(CSc1nnc(CCc2ccccc2)n1-c1ccc(Cl)cc1)c1ccccc1,0,0,0,0,0,0,-,-,-
Cc1ccc(C(=O)N/N=C\c2cccc(OC(=O)c3cccc(F)c3)c2)cn1,0,0,0,0,0,0,-,-,-
Cc1ccc(Nc2c([N+](=O)[O-])ccc3c2=NC2(CCCCC2)N=3)cc1,0,0,0,52,0,0,56,-,-
COc1ccc(/C(C)=N/NC(=O)c2nnn(-c3nonc3N)c2CN(C)c2ccccc2)cc1,0,0,0,0,0,0,-,-,-
COc1cc(S(=O)(=O)Nc2c(C)cc(C)cc2C)ccc1Cl,0,0,0,0,0,0,-,-,-
COc1ccc(CNCC(O)COc2ccc(C(C)(C)c3ccccc3)cc2)cc1 (stereo unspecified),0,0,0,53,0,0,76,-,-
Cc1nc(C)c(C(=O)NNS(=O)(=O)c2ccccc2)s1,-,0,0,0,0,0,-,-,-
Cc1cccc(N2CCN(Cc3oc(CO)cc(=O)c3O)CC2)c1C,0,0,0,0,0,0,-,-,-
CC(NC(=S)NC1CCC(C(C)(C)C)CC1)c1ccccc1 (stereo unspecified),0,0,0,0,0,0,-,-,-
Nc1ccccc1C#Cc1ccccc1,0,0,0,0,0,0,-,-,-
CC(C)(C)C(=O)Nc1ccc(N=Nc2ccccc2)cc1,0,0,0,53,0,0,65,0,0
O=S(=O)(c1ccc(Cl)cc1)N1CCn2c1nc1ccccc12,0,0,0,0,0,0,-,-,-
N#C/C(=C(/O)c1ccc([N+](=O)[O-])o1)c1nc2ccccc2[nH]1,-,0,0,0,0,0,-,-,-
O=C(Nc1ccc2c(c1)oc1ccccc12)c1cccnc1,0,0,0,74,0,0,60,0,0
COc1ccc(-c2nnc(SCC(=O)c3cccs3)n2-c2ccc(Cl)cc2)cc1,0,0,0,0,0,0,-,-,-
c1ccc(-c2nn3nnnc3c3ccccc23)cc1,0,0,0,0,0,0,-,-,-
CCCCOc1ccc(C2/C(=C(\O)c3ccc4c(c3)OCCO4)C(=O)C(=O)N2CCCN2CCOCC2)cc1 (stereo unspecified),0,0,0,60,0,0,55,68,54
COc1ccc2cc(-c3ccsc3)ncc2c1,-,0,0,0,0,0,-,-,-
Cc1ccc(N2C(=O)C3N=NN(CC(=O)N4N=C(c5ccccc5)CC4c4ccccc4)C3C2=O)cc1 (stereo unspecified),0,0,0,65,0,0,61,0,0
Cc1ccc(/C=C2\C(=O)Nc3ccccc32)o1,0,0,0,0,0,0,-,-,-
Cc1nc(NC2=NCN(Cc3cccnc3)CN2)nc2ccccc12,0,-,-,-,-,0,-,-,-
COc1ccccc1P(=O)(c1ccccc1)c1ccccc1,0,0,0,0,0,0,-,-,-
CC1CCc2[nH]c3ccc(C(=O)O)cc3c2C1 (stereo unspecified),0,0,0,0,0,0,-,-,-
Cc1csc(=Nc2cccnc2)n1CC1CCCCC1,0,0,0,0,0,0,0,-,-
CN(C)c1ccc(C(=O)/C=C/c2ccccc2)cc1,0,0,0,53,0,0,72,0,0
O=C(NNC(=O)c1c(O)c2ccccc2[nH]c1=O)c1ccccc1Br,0,0,0,57,0,0,72,0,0
COc1ccc(CCN=C(N)NS(=O)(=O)c2cc(F)ccc2OC)cc1,0,0,0,0,0,0,-,-,-
